Data taken from the OligoGym collection.

Molecular target: CNGB1
Assay: pooled miR-30 sensor sort-seq; sequence = guide strand
Conditions: shRNA
Also: reference of the scale not given here.

| Sequence | sensor-assay potency score (higher = more potent) |
| --- | --- |
| TAGGTAATCCATCAGCAGCCAG | -1.07 |
| TGGGCTGGTACTGACATCCTGG | -0.698 |
| TCTTTCTCCTCTTCAATCCGGG | -0.237 |
| TTTCTCCAAACACAGATCCAGC | -1.37 |
| TTGGGTTCATCTGTGCACCCTG | 0.488 |
| TGCGGTAGTAGGTCTGTCCGGC | 0.228 |
| TTCATGTACTTCACCGTGCTGT | 0.284 |
| TTGACGTCTTGCGAGCTCTTGG | -0.581 |
| TAAGCTGGAACCACCTCTGTAC | 0.05 |
| TTTGCTAACGATGTTGTAGTTC | 0.184 |
| TTCACCGTGCTGTCCATGCAGC | -0.762 |
| TTTCTCTGTCCGCTCCTTGAAG | -0.823 |
| TTGTCCGTAATGATGTCCCCGC | -0.775 |
| TTCTTGCACACATAGTCGTTGG | -0.837 |
